Experimental data taken from PubChem BioAssay AID2013 (Sanford-Burnham Center for Chemical Genomics, 2009).
The campaign covered roughly 290,000 compounds. About 370 (0.13%) were called active.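 How the source made its calls: active means spots per cell inhibited over 60%, with over 100 cells counted and total cytoplasm intensity under 500,000; inconclusive means wells with under 100 cells, flagged as likely toxic; inactive means the rest.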 Many of the other results were omitted from the sample, so actives are more common in it than they were. Entries with a potency or affinity are not part of this list.

target: G-protein coupled receptor 55 (Homo sapiens) (UniProt Q9Y2T6); test: GPR55 antagonists blocking LPI-driven arrestin recruitment, primary screen, imaging, U2OS, beta-arrestin-GFP, LPI agonist (AID 2013); details: U2OS GPR55 beta-arrestin-GFP translocation imaging, LPI antagonism; at 10 µM; hits give high values;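 further: U2OS cells stably carrying GPR55 and arrestin-GFP stimulated by 5 µM LPI near EC80; imaged beta-arrestin-GFP aggregate spots per cell after agonist stimulation; plate controls were LPI-stimulated DMSO wells for no effect and DMSO wells without LPI for full effect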
Sequence (Q9Y2T6 whole entry, looked up): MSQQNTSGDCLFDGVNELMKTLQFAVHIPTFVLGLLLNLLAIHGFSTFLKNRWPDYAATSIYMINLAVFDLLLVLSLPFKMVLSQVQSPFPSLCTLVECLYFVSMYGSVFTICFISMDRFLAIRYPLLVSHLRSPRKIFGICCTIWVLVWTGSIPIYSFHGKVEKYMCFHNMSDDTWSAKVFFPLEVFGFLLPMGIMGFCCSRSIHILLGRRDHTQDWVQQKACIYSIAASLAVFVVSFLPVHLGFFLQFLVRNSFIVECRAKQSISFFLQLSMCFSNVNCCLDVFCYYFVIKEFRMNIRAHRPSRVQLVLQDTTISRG

Row | SMILES | inhibition
1 | CC(=O)NS(=O)(=O)c1ccc(NC(=O)C(Sc2ccccc2)c2ccccc2)cc1 (configuration not stated) | 8% (inactive)
2 | COc1ccc(C(CCNC(C)c2ccccc2)c2ccc(F)cc2)cc1 (configuration not stated) | 29.1% (inactive)
3 | S=C(Nc1ccccc1Oc1ccccc1)Nc1cccc(Cl)c1Cl | -5.2% (inactive)
4 | CCOC(=O)c1c(CN(C)C)n(-c2ccc(C)cc2)c2cc(Br)c(O)cc12 | -0.7% (inactive)
5 | COc1ccccc1CN1CC(C(=O)N(C)CCOc2ccccc2)CCC1=O (configuration not stated) | 4.1% (inactive)
6 | O=C(NCCc1ccccc1)C1COc2ccccc2O1 (configuration not stated) | 5.5% (inactive)
7 | CCCN1C(=O)/C(=C/C=C2\N(CC)c3ccccc3C2(C)C)SC1=S | -9% (inactive)
8 | N=c1n(CC(=O)c2ccc([N+](=O)[O-])cc2)c2ccccc2n1Cc1ccccc1Cl | 8.7% (inactive)
9 | O=c1c2ccccc2nc(-c2ccccc2)n1CCCN1CCOCC1 | -6.4% (inactive)
10 | CCOC(=O)c1c(CN(C)C)n(-c2ccccc2)c2cc(Br)c(OC)cc12 | -15.4% (inactive)
11 | COc1ccccc1N1CCN(C(=O)c2cc3c(s2)CCCCC3)CC1 | 6.6% (inactive)
12 | CC/C(=C/c1sc2ccc(C)cc2[n+]1CCO)SC | -7.4% (inactive)
13 | COCCn1nnnc1CN1C2CCCC1CC(NC(C)=O)C2 (configuration not stated) | 0.2% (inactive)
14 | COc1ccc(-c2csc(Nc3cccc(C)n3)n2)cc1C | 13.8% (inactive)
15 | Cn1c(NC(=O)c2cc(-c3ccc4c(c3)OCO4)nc3ccccc23)cc(=O)n(C)c1=O | 9.3% (inactive)
16 | Cn1c(=O)c2c(ncn2Cc2nnc(N)s2)n(C)c1=O | 3.3% (inactive)
17 | O=C(Cc1coc2ccc3ccccc3c12)NC1CCCc2ccccc21 (configuration not stated) | -1.1% (inactive)
18 | CN(C)CCCN(C(=O)CCc1ccccc1)c1nc2ccc(Cl)cc2s1 | 75.6% (active)
19 | CCNc1cc(Nc2c(C)n(C)n(-c3ccccc3)c2=O)c([N+](=O)[O-])c2nonc12 | 3.6% (inactive)
20 | Cn1c(=O)n(CCc2ccccc2)c(=O)c2c1nc1n2CCCN1c1ccccc1 | 8.1% (inactive)
21 | CC(=O)N1CCc2cc(Br)cc(S(=O)(=O)NCCN3CCCCC3C)c21 (configuration not stated) | 10.5% (inactive)
22 | C=CCN1C=CC(=CC=C(C#N)C#N)C=C1 | 67.9% (active)
23 | O=C(O)CSc1ncnc2scc(-c3ccccc3)c12 | 3.8% (inactive)
24 | Cc1ccc(NC(=O)CN(C)C(=O)CCOc2cccc(C)c2)cc1 | 7.3% (inactive)
25 | COc1ccc(C2c3sc(=O)[nH]c3SC3C4CCC(C4)C23)cc1OC (configuration not stated) | 4.6% (inactive)

Row | SMILES | inhibition
26 | COc1ccccc1CNC(=O)C1CCN(S(=O)(=O)c2ccc(-n3cnnn3)cc2)CC1 | 1% (inactive)
27 | Cn1c(-c2sccc2OCc2ccccc2)n[nH]c1=S | 6.8% (inactive)
28 | COC(=O)C1=C(C)N(Cc2ccccc2)C(=NCc2cc(OC)c(OC)c(OC)c2)N[C@H]1c1cccc(F)c1 | 8.9% (inactive)
29 | Cc1nc(N2CCOCC2)c(C#N)c2c1COC(C)(C)C2 | -9% (inactive)
30 | CC(C)CCNCC(O)CON=C1c2ccccc2-c2ccccc21 (configuration not stated) | 35% (inactive)
31 | Cc1cc(F)ccc1NC(=O)C1CCN(S(=O)(=O)c2ccc3c(c2)CCCC(=O)N3)CC1 | 8.1% (inactive)
32 | CSc1ccccc1C(=O)NCc1cccnc1 | -2.4% (inactive)
33 | CC(C)(C)OC(=O)N1CCC(c2c(C(=O)NC3CC3)cnn2-c2ccc(Cl)cc2)CC1 | 4.1% (inactive)
34 | CN(c1ccccc1)c1ccc(/C=c2\s/c(=C(/C#N)C(=O)C(C)(C)C)n(Cc3ccco3)c2=O)cc1 | 74% (active)
35 | CCSc1nnc(-c2cccs2)o1 | -4.1% (inactive)
36 | COc1ccc(-c2sc(Nc3ccccc3)n[n+]2C)c(C)c1C | -7% (inactive)
37 | CCN1CC2=C(OC(N)=C(C#N)C2c2ccccc2)/C(=C\c2ccccc2)C1 (configuration not stated) | 3.6% (inactive)
38 | COC(=O)c1cccc(S(=O)(=O)N2CCC(c3nc4ccccc4o3)CC2)c1 | 4.8% (inactive)
39 | CCC(Sc1nc(N)cc(=O)[nH]1)C(=O)NC(C(=O)OC)c1ccccc1 (configuration not stated) | 3.4% (inactive)
40 | COC(=O)COc1ccc(S(=O)(=O)NCc2ccco2)cc1 | 10.1% (inactive)
41 | CCCCCn1c(=O)[nH]c2cc(C(=O)NCc3ccc4c(c3)OCO4)ccc2c1=O | 31.9% (inactive)
42 | Cc1ccc(N2C(=O)CC(N(CCc3ccccc3)C(=S)Nc3ccc(N(C)C)cc3)C2=O)cc1 (configuration not stated) | 0.8% (inactive)
43 | Cc1ccc(-c2cc(C(=O)Nc3ccc(S(=O)(=O)Nc4onc(C)c4C)cc3)c3ccccc3n2)cc1 | -14.3% (inactive)
44 | COc1ccc(C)cc1NC(=O)c1ccc(OC(F)F)cc1 | 3.1% (inactive)
45 | Cc1ccc(CNC(=O)c2nnn(CC(=O)Nc3cccc(C)c3C)c2N)cc1 | 18.1% (inactive)
46 | CCOCCOC(=O)C1=C(C)NC(=O)NC1c1cc2c(cc1Br)OCO2 (configuration not stated) | 5.8% (inactive)
47 | O=S(=O)(c1ccc(F)cc1)N1CCCc2ccccc21 | 93.9% (active)
48 | O=C(Cn1cnc2ccccc2c1=O)Nc1cccc(-c2nnc3n2CCCCC3)c1 | -5.4% (inactive)
49 | CC12CCC(C/C1=N\N=C1\NC(=O)/C(=C\c3ccc(Cl)cc3)S1)C2(C)C (configuration not stated) | 41.5% (inactive)
50 | CCN(C(=O)CC(C)C)c1nnc(Cn2nnc3ccccc32)s1 | 6.1% (inactive)

Row | SMILES | inhibition
51 | O=[N+]([O-])c1ncn(C23CC4CC(CC(C4)C2)C3)n1 | -8.9% (inactive)
52 | Clc1cccc(-c2cc3nc4c(c(N5CCN(c6cnccn6)CC5)n3n2)CCCC4)c1 | -5.5% (inactive)
53 | Cc1cc(Nc2ccc(F)cc2F)n2ncnc2n1 | -4.7% (inactive)
54 | Cc1ccccc1N1CCN(C(=O)C2CCC(=O)N(C3CCCC3)C2)CC1 (configuration not stated) | 5.6% (inactive)
55 | O=C(/C=C/c1ccco1)NC(=S)Nc1ccccc1N1CCCC1 | 23% (inactive)
56 | O=C(c1ccccc1)N(Cc1ccccc1)Cc1ccccc1 | 11.6% (inactive)
57 | O=C(CN(C(=O)CCC(=O)Nc1nccs1)c1ccc(F)cc1)NCC1CCCO1 (configuration not stated) | 15% (inactive)
58 | COc1cccc(N2CCN(c3ncnc4c3[nH]c3ccc(F)cc34)CC2C)c1 (configuration not stated) | 91.8% (active)
59 | CCc1ccc(CN2CCC(n3nccc3NC(=O)c3ccccc3)CC2)o1 | -3.9% (inactive)
60 | COc1cc(C2C(C#N)=C(N)Oc3c2c(-c2ccccc2)nn3-c2ccccc2)cc(OC)c1OC (configuration not stated) | -13.1% (inactive)
61 | N=C1C(c2nc(-c3ccc(Cl)cc3)cs2)=C(O)CN1CCCN1CCOCC1 | 14.9% (inactive)
62 | CCOC(=O)CC1C(=O)NCCN1c1nc2ccc(C)cn2c(=O)c1/C=C1\SC(=S)N(CC(C)C)C1=O (configuration not stated) | 26.9% (inactive)
63 | CCOc1ccccc1NC(=O)NCCc1c[nH]c2ccccc12 | 5.7% (inactive)
64 | COC(=O)CSc1nc(NCC(C)C)nc(N2CCOCC2)n1 | -2.9% (inactive)
65 | CC(C)Nc1nc(Cl)nc(NCCOc2ccccc2)n1 | 1.4% (inactive)
66 | O=C(N/N=C/c1ccc(OC(=O)c2ccccc2Cl)cc1)c1cc(O)cc(O)c1 | 4.4% (inactive)
67 | O=C(CCCn1c(=S)[nH]c2ccc(Br)cc2c1=O)N1CCN(c2ccccn2)CC1 | 60.6% (active)
68 | COc1cc(Br)c(-c2sc(Nc3ccccc3)n[n+]2-c2ccccc2)cc1OC | 40.4% (inactive)
69 | O=C(NC12CC3CC(CC(C3)C1)C2)c1ccc(Br)o1 | 13% (inactive)
70 | Cc1ccc(C(=O)NC2CCN(CC(=O)Nc3c(C)cc(C)cc3C)CC2)cc1 | 3.2% (inactive)
71 | Cc1ccc(CN2CCN(/N=C/C(Br)=C\c3ccccc3)CC2)cc1 | -12% (inactive)
72 | O=c1[nH]c(Cc2ccccc2)nc2scc(-c3ccccc3)c12 | -0.4% (inactive)
73 | O=C(O)CNS(=O)(=O)c1ccc(-c2ccccc2)cc1 | 75.2% (active)
74 | COc1ccc(-c2nn(-c3ccccc3)cc2/C=C2/SC(=S)N(Cc3ccco3)C2=O)c(C)c1 | 13.6% (inactive)
75 | CN(C)c1ccc(C(=O)OCC(=O)Nc2ccc(N3CCOCC3)cc2)cc1 | 0.2% (inactive)

Row | SMILES | inhibition
76 | O=S(=O)(c1ccc(F)cc1)N1CCc2ccccc21 | 9.6% (inactive)
77 | COc1ccc(C)cc1NS(=O)(=O)c1cn(C)nc1C | 3.9% (inactive)
78 | Cc1cc(O)c(C(C)C)cc1C1(c2cc(C(C)C)c(O)cc2C)OC(=O)c2ccccc21 | 6.1% (inactive)
79 | CCOC(=O)c1ccccc1NC(=S)N1CCCCC1 | 4.2% (inactive)
80 | O=[N+]([O-])c1ccc(S(=O)(=O)NCCN2CCOCC2)cc1 | 11.3% (inactive)
81 | O=C(CSc1nnc(C2CCCCC2)n1Cc1ccccc1)NCc1ccco1 | -1.4% (inactive)
82 | CCOC(=O)c1c(-c2ccccc2)oc2ccc(O)cc12 | -6% (inactive)
83 | Cc1cc(C2(c3ccc(O)c(C)c3)OC(=O)c3ccccc32)ccc1O | 83.2% (active)
84 | CC(=O)N(C1=C(O)c2ccccc2C(=O)C1=O)C1CCCCC1 | -3.7% (inactive)
85 | CC(C)(C)c1nn(-c2ccccc2)c2[nH]c(=O)c(CNc3ccc4c(c3)OCCO4)cc12 | 16.1% (inactive)
86 | O=C(Cn1c(=O)oc2ccccc21)N1CCCC1 | -1.8% (inactive)
87 | Cc1ccccc1C(=O)NC(=S)NCCC1=CCCCC1 | 1% (inactive)
88 | CC(C(=O)Nc1ccc(S(=O)(=O)N2CCOCC2)cc1)N(c1ccccc1)S(C)(=O)=O (configuration not stated) | 2.6% (inactive)
89 | CC(NC(=O)/C(C#N)=C/c1ccc([N+](=O)[O-])o1)c1ccccc1 (configuration not stated) | 4.1% (inactive)
90 | c1ccc(-c2nc(-n3ccnc3)nc(-n3ccnc3)n2)cc1 | 4.8% (inactive)
91 | CC(=O)NC(=S)Nc1cccc2ccc(C)nc12 | -6.6% (inactive)
92 | COc1ccc(C2c3sc(=O)[nH]c3SC3C4CCC(C4)C23)cc1 (configuration not stated) | 39.7% (inactive)
93 | O=C(N/N=C/c1cccn1-c1ccc([N+](=O)[O-])cc1)C(O)c1ccccc1 (configuration not stated) | 16.8% (inactive)
94 | CN(C)c1ccc(/C=C/c2ccc3ccccc3[n+]2C)cc1 | 5.6% (inactive)
95 | COc1ccc(/C=C2\SC(=O)N(CC(=O)NC3C=CS(=O)(=O)C3)C2=O)cc1 (configuration not stated) | 14.8% (inactive)
96 | COc1ccc(-c2noc(-c3ccccc3-c3ccccc3)n2)cc1 | 10.6% (inactive)
97 | O=C(c1cc2cc(Br)ccc2o1)N1CCN(c2ccccc2)CC1 | 5.9% (inactive)
